# Pf apPOL block – Pf-apPOL DNA polymerase inhibition; Recombinant Pf-apPOL, molecular beacon fluorescence, 1.5 h; inhibition, % at 10 µM; actives 0.25% (n = 210,000)
# mHTT CaM bind – disrupts binding of mutant huntingtin to calmodulin; P42858; AlphaScreen His-mHTT/GST-CaM binding, luminescence; inhibition, % at 15 µM; actives 3.6% (n = 190,000);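 note: 0% = both proteins with DMSO and 100% = one protein alone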
# An asterisk follows results filed as active; nt = no result shown; ! = not confirmed by another sample. This excerpt belongs to a sample that is enriched for hits. Cut-off read from the data, not from the text of the source: active = inhibition above about 50%; inactive = the rest.
SMILES,Pf apPOL block,mHTT CaM bind
CCOc1cc(/C=C2/C(=O)N(c3ccccc3)N=C2C)ccc1O,8,43
CCn1ccc2oc(C)c(C(=O)N3CCN(c4ccccc4Cl)CC3)c2c1=O,0,77*
COc1ccc(C=Nc2ccc3ncccc3c2)cc1,-2,31
CCCC(=O)NC(c1ccccc1)c1cc(Cl)c2cccnc2c1O (stereo not given),0,18
COc1ccc(N2CC(c3nnc(NC(=O)c4ccccc4)o3)CC2=O)cc1 (stereo not given),1,19
CSC(=NC(=O)OC(C)(C)C)NC(=O)OC(C)(C)C,-17,nt
CCc1ccc(NC(=O)N2CCC3(CC2)Nc2cc(F)ccc2-n2cccc23)cc1,-3,72*
O=C1OC(c2ccc(F)cc2)=N/C1=C\c1ccccc1,-1,11
Cc1[nH]nc2c1C(c1ccccc1F)C1=C(CC(C)(C)CC1=O)N2 (stereo not given),0,-2
CCn1c(NC(=O)c2ccccc2)nc2ccccc21,0,53*
O=C1CCC(=O)N1c1ccc(Sc2ccc([N+](=O)[O-])cc2)cc1,-4,5
c1ccc(-c2noc(-c3ccc(N4CCCCCC4)nc3)n2)cc1,-2,-10
CCC(C)N1Cc2cc(NC(=O)Cc3ccccc3)ccc2OC(C)C1=O (stereo not given),-5,-3
COc1ccccc1CCC(=O)N1CCCC1c1nc(-c2cccc(Cl)c2)no1 (stereo not given),-1,37
CCn1nccc1C(=O)N1CCCC2(C1)Nc1ccccc1NC2=NCc1ccccc1 (stereo not given),-11,36
O=C(c1ccc(-c2cccnc2)nc1)N1CCN(c2ccccc2)CC1,0,7
Cc1ccc(Nc2c(-c3nc(C)no3)cnc3nc(C)ccc23)c(C)c1,3,44
Cc1ccccc1OCCn1cc(C=C2C(=O)NC(=O)NC2=O)c2ccccc21,-60,51*
N#C/C(=C\c1ccc(Sc2nc3ccccc3[nH]2)o1)c1nc2ccccc2[nH]1,-6,100*
O=C(NCc1cccnc1)c1cccc(CN2C(=O)C3CCCN3C(=O)c3ccccc32)c1 (stereo not given),-5,-6
Cc1nc2c(C(=O)NCCc3ccc(Cl)cc3)c[nH]n2c(=O)c1Cc1ccccc1F,-3,74*
COc1ccc2[nH]cc(CN3CCC(C(=O)NC4CCCc5ccccc54)CC3)c2c1 (stereo not given),0,69*
O=[N+]([O-])c1ccc(CSc2cccc3cccnc23)cc1,-5,63*!
CC(C)(C)c1csc(-c2ccc3nonc3c2)n1,-14,nt
CC(=O)N1CCC2(CC1)N=C(c1ccccc1O)CC(c1ccccc1O)N2 (stereo not given),-1,47
SMILES,Pf apPOL block,mHTT CaM bind
COc1ccc(C2C(=C(O)c3c(C)nc4c(C)cccn34)C(=O)C(=O)N2CCN(C)C)cc1 (stereo not given),-8,-19
COc1cc(/C=C(\C#N)c2nc3ncc(Br)cc3[nH]2)ccc1O,-7,55*
Cc1ccccc1CC(=O)N1CCCC(COc2cccc(C(=O)NC3CC3)c2)C1 (stereo not given),-1,6
Cc1cc(C)c2nc(C)cc(Nc3ccc(OCc4ccccc4)cc3)c2c1,0,90*
O=C(c1cncc(Br)c1)N1CCN(c2ccc(-c3cccs3)nn2)CC1,-3,7
Oc1c(CN2CCN(Cc3ccc4cccnc4c3O)CC2)ccc2cccnc12,-11,100*
Cc1cccc(CNC(=O)c2nn(C)c3c2CN(C(=O)c2ccccc2C)CC3)c1,-12,27
Cc1cc(=O)n2c(-c3ccc(NC(=O)Nc4ccc(F)c(F)c4)cc3)csc2n1,-13,6
O=C1OCCN1C(=O)[C@H]1[C@H](c2ccccc2)C(c2cccc(Cl)c2)=NN1c1ccc(Br)cc1,3,-76
O=C1C(=Cc2ccccc2)Oc2c1ccc1c2CN(Cc2cccnc2)CO1,-26,41
c1ccc(OCCOc2ccc(-c3cc(C4CCNCC4)[nH]n3)cc2)cc1,8,62*
CCn1cnnc1C1CCCN(C(=O)c2ccc(C)s2)C1 (stereo not given),4,-2
CC(C)C(=O)N1N=C(c2ccc([N+](=O)[O-])cc2)CC1(O)C(F)(F)F (stereo not given),-3,0
O=C(c1cccs1)N1CCN(c2[nH]ncc2-c2ccncc2)CC1,-7,0
COc1ccc(OC)c(CN2CCc3nc(N4CCC(C)CC4)ncc3C2)c1,-2,52*
O=C1CSC(c2ccccc2[N+](=O)[O-])N1c1ccccn1 (stereo not given),-4,6
CCC(=O)Nc1cccc(-c2noc(C3CCN(C(=O)c4ccc(F)c(F)c4)CC3)n2)c1,-8,44
COc1ccc(CNC(=O)CSc2ccc(C)cc2)cc1,-6,-8
Cn1nc(C(=O)NCc2ccccc2)c2c1CCN(C(=O)C1CCCCC1)C2,-9,85*
COc1ccc(C2/C=C\CN(C(=O)C3CC3)[C@@H](Cc3ccccc3)C(=O)N2Cc2ccc(F)cc2)cc1 (stereo not given in full),-1,91*
Cc1nnc(SC2CC(=O)N(c3ccc(Oc4ccccc4)cc3)C2=O)s1 (stereo not given),3,22
CCn1ccc(C(=O)N2CCC(n3c(C4CCCC4)nc4cccnc43)C2)n1 (stereo not given),-2,1
CCN(CC)S(=O)(=O)c1ccc(C(=O)Nc2nnc(-c3ccc(OC)cc3OC)o2)cc1,-12,3
C=C(C)CN(CC)Cc1cc([N+](=O)[O-])ccc1O,1,-3
NCc1c(F)cc(F)c(F)c1F,nt,-7
SMILES,Pf apPOL block,mHTT CaM bind
Nc1ccc(Nc2nc(-c3ccccc3)cs2)cc1,6,97*
CSc1nnc2c(n1)OC(c1cccc(Br)c1)N(C(C)=O)c1ccccc1-2 (stereo not given),-4,19
CC1(C)CC(=O)C(C=Nc2ccccc2[N+](=O)[O-])=C(O)C1,-6,10
Cc1cc(F)ccc1NC(=O)c1cc2n(n1)CCCN(Cc1ccccc1)C2=O,-2,-2
OCc1cn(-c2nc(N3CCOCC3)nc(N3CCOCC3)n2)nn1,-1,0
CC(C)Cc1nc(SCC(=O)Nc2ccc(S(N)(=O)=O)cc2)n[nH]1,62*,-5
COCOCCn1cc(CN2CCS(=O)(=O)N(Cc3ccc(-c4ccc(Cl)c(Cl)c4)cc3)C(C)C2=O)nn1 (stereo not given),-6,99*
Cc1n[nH]c(C)c1Sc1ccccc1N=Cc1ccc(C(=O)O)cc1,-3,2
Cc1cc(NC(=O)CSc2nnc(-c3ccco3)c(-c3ccco3)n2)no1,-5,69*
COc1cc([N+](=O)[O-])cc2c1OC1(C=C2)N(C)c2ccccc2C1(C)C (stereo not given),-14,71*
COc1cccc(Oc2c(C)oc3c(CN4CCN(C)CC4)c(O)ccc3c2=O)c1,-8,3

# Screens (PubChem BioAssay)
